Bioassay records deposited in PubChem by several laboratories.
RmlCD inh mix: RmlC/RmlD inhibition, mixture screen. RmlC/RmlD coupled enzyme inhibition, 384-well mixture HTS. inhibition, % at 5.5 µM. 110,000 tested, 0.39% active. AID 1532; in the data active = inhibition above about 30%, passing the limit was not always enough
YopH inh: YopH (Yersinia) phosphatase inhibition. fluorescence Ex485/Em525. AID 898. 140,000 tested, 0.16% active. inhibition, % (test concentration not listed); in the data active = inhibition above about 50%
An asterisk follows results filed as active. Compounds with a hit are over-represented: about 0.44% of the library has one in this group of screens.

Results for COc1cc(C2C(C(=O)OC(C)C)=C(C)Nc3[nH]c(=O)[nH]c(=O)c32)ccc1O (stereo unspecified) ?
RmlCD inh mix: -10.8; YopH inh: 50.9*

Results for Cc1cc(C)nc(SCC(=O)OCN2C(=O)c3ccccc3C2=O)n1 ?
RmlCD inh mix: -10.2; YopH inh: -33.9

Results for CCOc1ccccc1C(=O)Nc1ccc(-c2nnc(-c3ccc(C)cc3)o2)cc1 ?
YopH inh: -11.3

Results for Cn1c(COc2ccccc2)nnc1SCc1nc2ccccc2[nH]1 ?
RmlCD inh mix: 5.2; YopH inh: 70.7*

How did Cc1cccc(C(=O)NNC(=O)c2ccco2)c1 do in these assays?
YopH inh: -26.4

Results for O=C(NN=c1c(=O)c2ccccc2c1=O)c1ccccc1 ?
RmlCD inh mix: -62.5; YopH inh: 68.3*

What do the screens show for `Cc1cc(N2CCCc3ccccc32)n2ncnc2n1`?
RmlCD inh mix: 15.0; YopH inh: -4.8

Results for O=C(c1ccco1)[C@@H]1[C@@H]2C(=O)N(c3ccc(F)cc3)C(=O)[C@@H]2C2c3ccccc3C=CN21 (stereo partly specified) ?
RmlCD inh mix: 9.2; YopH inh: 73.7*

What do the screens show for `O=C(c1cccs1)N1CCN=C1SCc1cccnc1`?
RmlCD inh mix: -3.1; YopH inh: 50.5*

How did CCc1ccc(S(=O)(=O)/N=C2/C=C(Sc3ncn[nH]3)C(=O)c3ccccc32)cc1 do in these assays?
YopH inh: 92.7*

How did C=CCn1c2ccccc2c2nnc(SCCCn3c(=O)[nH]c4ccccc43)nc21 do in these assays?
RmlCD inh mix: 71.4*; YopH inh: 21.9

What do the screens show for `O=C(NC(Cc1c[nH]c2ccccc12)c1nnc2n1CCCCC2)c1cccs1` (stereo unspecified)?
RmlCD inh mix: 6.8; YopH inh: 55.4*

How did O=C1Cc2ccccc2C(=O)N1Cc1ccccc1 do in these assays?
RmlCD inh mix: -16.6; YopH inh: 82.5*

Results for CC(=O)OCC(=O)NCc1ccc2c(c1)OCO2 ?
RmlCD inh mix: 3.9; YopH inh: -46.1

How did CNC(=O)COC(=O)c1cc2c(C)nn(-c3ccc(F)cc3)c2s1 do in these assays?
RmlCD inh mix: 16.1; YopH inh: -33.0

Results for COc1ccc2nc3ccccc3nc2c1 ?
RmlCD inh mix: 3.2

Results for CN(C)c1ccc(/C=N/c2cc(-c3ccccc3)nn2-c2ccccc2)cc1 ?
RmlCD inh mix: -4.1; YopH inh: -4.0

What do the screens show for `O=C(c1ccco1)[C@@H]1[C@@H]2C(=O)N(c3ccc(Br)cc3)C(=O)[C@@H]2C2c3ccccc3C=CN21` (stereo partly specified)?
RmlCD inh mix: 4.2; YopH inh: 88.0*

What do the screens show for `Cc1noc(NS(=O)(=O)c2ccc(NC(=O)COc3ccc(Cl)cc3Cl)cc2)c1C`?
YopH inh: -30.9

Results for CCOc1ccc(NC(=O)C(C)Oc2ccccc2C(=O)Nc2cccc(Cl)c2Cl)cc1 (stereo unspecified) ?
RmlCD inh mix: -3.3; YopH inh: -11.1

How did O=C(CSc1nnc(-c2ccccc2)o1)n1c2c(c3ccccc31)CCCC2 do in these assays?
RmlCD inh mix: -7.6; YopH inh: 56.0*

What do the screens show for `COC(=O)C1=CNC=C(C(=O)OC)C1c1ccc(Cl)cc1`?
RmlCD inh mix: -24.1; YopH inh: 15.8

How did CN1CCC(=NNC(=O)c2cn(-c3ccccc3)nc2-c2ccccc2)CC1 do in these assays?
YopH inh: -19.2

Results for CCn1c(COc2ccc(C)cc2)nnc1SCc1nc2ccccc2[nH]1 ?
RmlCD inh mix: -4.7; YopH inh: 11.5

What do the screens show for `O=C(c1cccc(NS(=O)(=O)c2ccc(F)c(F)c2)c1)N1CCN(Cc2ccccc2)CC1`?
YopH inh: -37.1

Results for COC(=O)/C=C/c1cc(F)ccc1S(=O)(=O)NC(C)(C)C ?
RmlCD inh mix: 3.1

What do the screens show for `CC(C)OC(=O)c1cc2ccccc2[nH]1`?
RmlCD inh mix: -10.0; YopH inh: -16.1

What do the screens show for `CCC(C)n1c(NC(=O)c2ccccc2)c(C#N)c2nc3ccccc3nc21` (stereo unspecified)?
RmlCD inh mix: -9.6; YopH inh: 14.1

Results for CCOc1ccccc1NC(=O)Cn1c(=O)n(-c2ccccc2)c(=O)c2oc3ccccc3c21 ?
YopH inh: -10.5

Results for CCOc1cc(CNc2ccc(N3CCCC3)cc2)cc(Cl)c1OC ?
YopH inh: 74.0*

Results for CCc1c(C)c2cc(Cl)c(O)c(CN3CCCCC3)c2oc1=O ?
RmlCD inh mix: 114.1; YopH inh: -35.8

What do the screens show for `Cc1csc(N2CCc3ccccc32)n1`?
RmlCD inh mix: 6.9; YopH inh: 53.8*

How did C=C(C)CSc1nc2c(cc1C#N)CCC2 do in these assays?
RmlCD inh mix: 6.9; YopH inh: 9.8

How did O=S1(=O)CCOC[C@H](Cc2ccccc2)N1Cc1ccc(Cl)cc1 do in these assays?
RmlCD inh mix: 0.7

Results for O=C(O)c1ccc2c(c1)C(=O)N(c1ncccn1)C2=O ?
YopH inh: -3.0

What do the screens show for `CN(C1=C(NC(=O)c2ccccc2)C(=O)c2ccccc2C1=O)C1CCS(=O)(=O)C1` (stereo unspecified)?
YopH inh: 64.5*

What do the screens show for `COc1ccc(C2C=C(c3ccccc3)Nc3nnnn32)cc1` (stereo unspecified)?
RmlCD inh mix: 12.0; YopH inh: -26.9

Results for CC(c1c(O)c2ccccc2[nH]c1=O)C1(C)CCC(O)C(C)(C)O1 (stereo unspecified) ?
RmlCD inh mix: -8.9

How did Cc1onc(-c2ccccc2)c1C(=O)NCc1ccccn1 do in these assays?
RmlCD inh mix: -15.9; YopH inh: 53.3*

How did CCCOc1ccc2c(CC)cc(=O)oc2c1C do in these assays?
YopH inh: -34.6

Results for CCO/C=C1/C(=O)N(CC)c2ccccc21 ?
YopH inh: 2.0

How did CCCCOC(=O)C1=C(C)NC2(O)c3ccccc3C(=O)C12O (stereo unspecified) do in these assays?
RmlCD inh mix: -8.3; YopH inh: 66.7*

Results for O=C(Nc1cccc(-c2nc3cccnc3s2)c1)C1c2ccccc2Oc2ccccc21 ?
YopH inh: -17.2

What do the screens show for `COc1ccc2nc3oc(C(=O)N4CCC(C(N)=O)CC4)cc3cc2c1`?
RmlCD inh mix: 33.7*; YopH inh: -55.5

Results for COc1ccccc1-c1c(C)oc2cc(OC(=O)c3ccco3)ccc2c1=O ?
RmlCD inh mix: 32.0*; YopH inh: -29.2

What do the screens show for `O=C(CN1C(=O)NC2(CCCCCCC2)C1=O)NC1CCCc2ccccc21` (stereo unspecified)?
YopH inh: -8.6

What do the screens show for `CCCCCCc1cc2cc(S(=O)(=O)c3ccc(F)cc3)c(=O)oc2cc1O`?
YopH inh: -4.1

How did CC1=C(C(=O)OCC(C)C)C2(O)C(=O)c3ccccc3C2(O)N1 (stereo unspecified) do in these assays?
YopH inh: 68.7*

Results for CCOC(=O)N1CCC(NC(=O)c2ccc3c(c2)N(Cc2ccc(C)cc2)CCS3)CC1 ?
RmlCD inh mix: -46.1; YopH inh: -23.2

How did COC(=O)C(C)(C)ONC(=O)Nc1ccccc1 do in these assays?
YopH inh: -15.9

What do the screens show for `Cc1c(Cl)cnc(NC(=O)COC(=O)CCc2nc3ccccc3s2)c1Cl`?
YopH inh: -23.0

What do the screens show for `CC(C)(C)c1cc(OC(=O)c2ccncc2)ccc1O`?
RmlCD inh mix: 2.2; YopH inh: 56.8*

How did CCOC(=O)N1CCC(N2C(=O)c3ccccc3C2Nc2ccc3c(C)cc(=O)oc3c2)CC1 (stereo unspecified) do in these assays?
RmlCD inh mix: 88.8*; YopH inh: -33.4
